Assay [1] can be described thus: Viability qHTS for spleen associated tyrosine kinase inhibitor (SYKi) naive MV4-11 cells (AID 1963823). Note: nearly all actives have a fitted effect of over 40% in size. Note: potency is the fitted concentration of half-maximal effect. The procedure, abridged: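 Compounds were dispensed acoustically onto plates, MV4-11 cells (SYKi-naive) added at 500 per well, and plates incubated 72 hr at 37 C. CellTiter-Glo was added and luminescence measured after 10 min.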
(qHTS replaces the single test concentration by a dilution series.)

Assay [2] in a line: Viability qHTS for spleen associated tyrosine kinase inhibitor (SYKi) drug resistant MV4-11 cells (AID 1963824). Note: nearly all actives have a fitted effect of over 35% in size. Note: potency is the fitted concentration of half-maximal effect. Put shortly:
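CellTiter-Glo luminescence, read 10 min after reagent addition, reports viability after a 72 hr compound exposure. Cells are an MV4-11 line made resistant to SYK inhibition, seeded at 500 per well onto compound-containing plates.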

A short description of assay [3]: Quantitative highthroughput screen to assess conditional lethalithy of NOMO1 cells grown in Human Plasma-Like Medium with dialyzed fetal bovine serum (HPLM+ds) (AID 1963878). Note: potency is the fitted concentration of half-maximal effect; nearly all actives have a fitted effect of over 35% in size. The procedure, abridged:
(§1)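 Each medium arm—HPLM with 10% dialyzed FBS, or RPMI1640 with 5 mM glucose and 10% untreated or dialyzed FBS—was screened against an 11-point, 3-fold compound titration for 48 h at 37 °C, with CellTiter-Glo luminescence as endpoint.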

Assay [4] can be described thus: Quantitative highthroughput screen to assess conditional lethalithy of SEM cells grown in Human Plasma-Like Medium with dialyzed fetal bovine serum (HPLM+ds) (AID 1963882). Note: potency is the fitted concentration of half-maximal effect; nearly all actives have a fitted effect of over 35% in size. Put shortly:
as §1

The nature of assay [5]: Quantitative highthroughput screen to assess conditional lethalithy of SEM cells grown in RPMI1640 with unreated serum (RPMI+s) (AID 1963883). Note: potency is the fitted concentration of half-maximal effect; nearly all actives have a fitted effect of over 35% in size. The procedure, abridged: as §1
Assay [6] can be described thus: Quantitative highthroughput screen to assess conditional lethalithy of SEM cells grown in RPMI1640 with dialyzed fetal bovine serum (RPMI+ds) (AID 1963884). The procedure, abridged: as §1
Assay [7] in a line: Cellular viability qHTS for adrenocortical cancer (ACC) cell line NCI-H295R (AID 1963990). Note: nearly all actives have a fitted effect of over 60% in size. Note: potency is the fitted concentration of half-maximal effect. Put shortly:
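Viability of NCI-H295R after 48 h of treatment (final up to 46 uM) measured through cellular ATP luminescence.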

Assay [8] is described as follows: Cellular viability qHTS for adrenocortical cancer (ACC) cell line SW-13 (AID 1963989).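 Note: cells grown in serum-free medium with ITS supplement; % is set by controls: 0 for no effect and ±100 for the full control effect; nearly all actives have a fitted effect of over 65% in size.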 Conditions: SW-13 ACC cells viability, CellTiter-Glo, 48 h; activity (max response): hits give low values. Put shortly: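 Here, serum-free SW-13 cultures were dosed up to 46 uM. Following 48 h, ATP-dependent luminescence (CellTiter-Glo) reported viable cells, and logistic modeling produced IC50 values.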

Assay [9] can be described thus: Quantitative highthroughput screen to assess conditional lethalithy of P12 Ichikawa cells grown in Human Plasma-Like Medium with dialyzed fetal bovine serum (HPLM+ds) (AID 1963879). For Viability: series mostly up to about 46 µM. Note: nearly all actives have a fitted effect of over 35% in size. Note: potency is the fitted concentration of half-maximal effect. Conditions: Potency: viability. Put shortly: as §1
Assay [10] can be described thus: Quantitative highthroughput screen to assess conditional lethalithy of P12 Ichikawa cells grown in RPMI1640 with dialyzed fetal bovine serum (RPMI+ds) (AID 1963880).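 For Viability: 100% = DMSO wells and 0% = empty wells on each plate.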 Note: nearly all actives have a fitted effect of over 35% in size. Note: potency is the fitted concentration of half-maximal effect. To be noted: Potency: P12-Ichikawa viability. The procedure, abridged:
as §1

Assay [11] in a line: Quantitative highthroughput screen to assess conditional lethalithy of P12 Ichikawa cells grown in RPMI1640 with untreated serum (RPMI+s) (AID 1963881).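 For Viability: series mostly up to about 46 µM; 100% = DMSO wells and 0% = empty wells without cells.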 Note: nearly all actives have a fitted effect of over 35% in size. Note: potency is the fitted concentration of half-maximal effect. To be noted: Potency: viability. Put shortly: as §1

Values joined by “and” are separate entries in the source; they are usually repeats but may differ in a detail not shown here. Identical values can stand only once. Records with an inconclusive call do not appear. A number with no mark means an inactive call. Active and inactive are the calls of the source. Calls come from the whole dose curve; as a rule, active = well fitted curve in the direction sought with a large enough effect; inconclusive = small, poorly fitted or top-dose-only effect, or another doubt; inactive = no such curve, though single readings can be large; an effect the other way counts as inactive or inconclusive.

Regarding `COc1ccc(-c2cc3c(C)nc(N)nc3n(C3CCC(OCCO)CC3)c2=O)cn1` (stereo not drawn), the Potency in assay [1] is 105 nM (active); in assay [2], 206 nM (active) and 417 nM (active); in [3] it was 0.105 µM (active); in assay [4], 0.833 µM (active); in assay [5], 0.469 µM (active); in assay [6], 1.87 µM (active). Further, the Potency in [7] is 501 nM (active).

`Cn1cnc2c1c(=O)[nH]c(=O)n2C`: the Potency result in [1], in assay [2] and in assay [7] was “inactive” each time. Also, the Potency in assay [3] is 20.9 µM (active); in assay [5], 18.7 µM (active); in [6], 23.5 µM (active). Also, the activity (max response) in assay [8] is 4.02% and 2.06%.

With `CN1CCN(c2c(F)cc3c(=O)c(C(=O)O)cn4c3c2OCN4C)CC1`, the Potency result in assay [1], in assay [2], in [9], in [10] and in assay [11] was “inactive” throughout. The activity (max response) in assay [8] was -1.01%.

Turning to `O=C(Nc1ccc(OC(F)(F)F)cc1)c1sccc1NCc1ccnc2ccccc12`, the Potency was 5.25 µM (active) and 5.17 µM (active) in [1]; 4.68 µM (active) and 5.8 µM (active) in assay [2]; 0.469 µM (active) in assay [9]; 2.35 µM (active) in assay [11]; 2.96 µM (active) in assay [4]; 2.96 µM (active) in assay [5]. In assay [6], the Potency was 7.43 µM (active). The activity (max response) in [8] is -29.8%.

Regarding `Cc1nc(N)sc1-c1ccnc(Nc2ccc(N3CCOCC3)cc2)n1`, the Potency is 82 nM (active) in [1]; 164 nM (active) in assay [2]; 4.18 µM (active) in assay [3]; 2.35 µM (active) in assay [5]; 2.09 µM (active) in assay [6]. The activity (max response) in assay [8] was 4.45%. Besides, the Potency entry in assay [7] is “inactive”.

With `C[C@H](NC(=O)C(=O)Nc1ccccc1C(C)(C)C)C(=O)N[C@@H](CC(=O)O)C(=O)COc1c(F)c(F)cc(F)c1F`, the Potency in assay [1] was 2350 nM (active); in assay [2] it was 1860 nM (active); in assay [9], 20.9 µM (active); in assay [10], 14.8 µM (active); in assay [11] it was 14.8 µM (active); in assay [4] it was 5.26 µM (active). The Potency was 5.9 µM (active) in [5] and 5.26 µM (active) in [6].
